# MOR-DOR ag – agonists of human mu-delta opioid receptor heterodimerization | cells, OPRM1-OPRD1 heterodimerization, luminescence | AID 504326 | 0.3% of 340,000 active | activation, % at 9.3 µM | P35372+P41143;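 further: 0% = vehicle-treated cells and 100% = reference agonist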
# HTR5A inv ag – inverse agonist of human HTR5A in OPRM1-OPRD1 counter-screen; 0.083% of 340,000 active; HTR5A cell line, luminescence, inverse agonism; AID 504634; inhibition, % at 9.3 µM; in the data active means inhibition mostly above about 23%, no sharp cut-off; inactive means mostly below about 18%;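 further: 0% = cells with DMSO and 100% = no-cell wells with DMSO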
# Target sequence (P47898 whole entry, looked up): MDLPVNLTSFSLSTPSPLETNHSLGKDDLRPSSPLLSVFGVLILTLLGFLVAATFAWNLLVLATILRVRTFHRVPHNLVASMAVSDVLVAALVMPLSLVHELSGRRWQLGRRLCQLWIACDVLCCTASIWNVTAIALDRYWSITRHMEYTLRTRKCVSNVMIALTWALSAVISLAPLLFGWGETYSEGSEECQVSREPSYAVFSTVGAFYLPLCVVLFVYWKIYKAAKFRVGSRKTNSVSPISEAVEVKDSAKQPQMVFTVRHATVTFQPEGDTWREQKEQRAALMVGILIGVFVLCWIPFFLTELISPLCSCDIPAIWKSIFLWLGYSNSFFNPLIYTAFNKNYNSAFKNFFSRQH
# MOR-DOR inv ag – inverse agonists of human mu-delta opioid receptor heterodimerization | 0.21% of 340,000 active | AID 504357 | inhibition, % at 9.3 µM | P35372+P41143 | cell-based MOR-DOR heterodimer luminescence, inverse agonism; in the data active means inhibition above about 22%, passing the limit was not always enough;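 further: 0% = cells with DMSO and 100% = wells without cells with DMSO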
# HTR5A ag ctr – counter-screen for OPRM1-OPRD1 agonists: human HTR5A agonism; HTR5A agonist assay, luminescence, cell-based; activation, % at 9.3 µM; 0.61% of 340,000 active; in the data active means activation mostly above about 9.5%, no sharp cut-off; inactive means mostly below about 7.6%;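 further: 0% = cells with vehicle only and 100% = reference agonist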
# MOR-DOR ag conf – confirmation of human OPRM1-OPRD1 heterodimerization agonists | activation, % at 9.3 µM | cells, MOR-DOR heterodimerization, luminescence complementation | shares compounds with MOR-DOR ag | 45% of 830 active;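 further: 0% = vehicle-treated cells and 100% = reference agonist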
# HTR5A ag ctr2 – activates human HTR5A in OPRM1-OPRD1 agonist counter-screen; activation, % at 9.3 µM; HTR5A agonist counterscreen, cell luminescence; 8% of 830 active; shares compounds with MOR-DOR ag; in the data active means activation above about 17%;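 further: 0% = vehicle-treated cells and 100% = reference agonist response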
# * marks the source's active call; other numbers are inactive results; i = inactive; . = not tested or not shown. The list is not random: actives were taken first. Their share in the collection is about 1.1%. Unless noted, no stated cut-off is given here; in the data, active means activation above about 18%; inactive means the rest.
SMILES,MOR-DOR ag,HTR5A inv ag,MOR-DOR inv ag,HTR5A ag ctr,MOR-DOR ag conf,HTR5A ag ctr2
CCCCCCSc1ccc([C@H]2N[C@@](C)(C(=O)OC)[C@H]3C(=O)N(C)C(=O)[C@@H]23)cc1,2.2,-11.0,-12.5,1.5,.,.
C/C(=N\NC(=O)c1cccc(S(=O)(=O)N2CCOCC2)c1)c1ccc(O)cc1,218.5*,-19.5,i,7.9,-0.6,1.9
CC(C)(C)c1cc(C(=O)NNC(=O)Nc2cccc(Cl)c2)n(Cc2ccccc2)n1,24.7*,-18.8,-129.4,4.2,0.5,1.8
CCOc1cc(/C=N/NC(=O)c2ccncc2)ccc1OC(=O)c1ccc([N+](=O)[O-])cc1,44.8*,-23.9,-252.2,9.4,13.5,4.3
CC(C)(O)[C@H](O)Cc1cc2ccc(=O)oc2cc1O[C@@H]1O[C@H](CO)[C@@H](O)[C@H](O)[C@H]1O,17.7,5.2,-96.7,-2.0,.,.
Cc1ccccc1Cn1c(O)c(N=NC(=S)Nc2ccccc2F)c2ccccc21,18.2*,0.8,-91.1,0.6,76.4*,3.2
C=C(C)COc1ccc(-c2n[nH]c(C)c2-c2ccc(OC)cc2)c(O)c1,29.6*,-16.0,-176.0,7.7,-2.4,-1.6
CCOC(=O)C1(CC2CCCCO2)CCN(Cc2ccccc2-c2ccco2)CC1 (configuration not stated),378.7*,3.2,i,2.7,10.1,3.5
Cc1ccccc1CCNC(=O)c1ccc(Cl)c(S(=O)(=O)N2CC(C)OC(C)C2)c1 (configuration not stated),3.6,-13.5,-14.1,0.5,.,.
COc1cccc(CCN2CCC(CNS(=O)(=O)c3cc(-c4cc(C)no4)ccc3C)CC2)c1,2.3,-8.6,-11.7,2.3,.,.
Cc1ccc(Nc2cc(C)nc3c(C)cccc23)cc1,28.6*,2.9,-136.1,-0.8,14.8,-1.0
Cc1cccc(CC2CC(=O)N(c3ccc(C)cc3Br)C2=O)c1 (configuration not stated),-2.5,7.3,12.2,-2.0,.,.
Cc1ccccc1OCC(O)Cn1c(=N)n(Cc2ccccc2)c2ccccc21 (configuration not stated),31.1*,-5.8,-154.7,2.0,53.4*,7.8
CCOC(=O)c1ccc(N=Cc2cnc(N)nc2N)cc1,-3.5,-12.1,18.1,3.1,.,.
Cc1cc(C)cc(NC(=O)Cn2nnc(C(=O)NCc3ccccc3Cl)c2N)c1,25.3*,-7.7,-135.8,10.2,12.4,-2.0
COc1ccccc1CNC(=O)CCN=C1NS(=O)(=O)c2ccccc21,-3.5,2.0,13.8,-0.8,.,.
CNC(=O)c1ccc(NC(=O)Cc2ccc(S(=O)(=O)N3CCOCC3)s2)cc1,0.5,-24.6,-3.4,8.2,.,.
CC(C)c1ccc(S(=O)(=O)Nc2ccc(SC(F)F)cc2)cc1,18.3*,-7.2,-113.6,2.1,-0.3,-4.0
COc1ccc(NS(=O)(=O)c2cccc(C(=O)NCC(c3ccccc3)N(C)C)c2)cc1 (configuration not stated),2.7,0.5,-18.0,1.0,.,.
COc1cc(CNC(C)c2ccccc2)cc(Br)c1OCc1ccc(F)cc1 (configuration not stated),20.9*,-1.0,-100.2,0.3,16.1,5.1
CN(C)C(CNC(=O)c1ccc(Br)cc1)c1ccco1 (configuration not stated),43.2*,-5.8,-206.3,1.6,36.6*,-2.3
COc1ccc([C@H]2CC(=O)C=C(c3c(C)cc(C)cc3C)C2)cc1,26.6*,-25.2,-153.6,-0.8,-0.1,3.5
S=C(NCCc1ccccc1)N1CCN(C23CC4CC(CC(C4)C2)C3)CC1,20.3*,7.1,-96.0,-2.8,9.7,0.6
CCc1cc(C(=O)Nc2ccc(S(=O)(=O)NC3=NCCCCC3)cc2)sc1C,-0.2,-5.9,0.9,3.8,.,.
CC(C)C(NC(=O)c1ccccc1)c1nnc(SCC(=O)NC2CCCC2)n1C (configuration not stated),1.7,7.0,-12.9,-2.6,.,.
SMILES,MOR-DOR ag,HTR5A inv ag,MOR-DOR inv ag,HTR5A ag ctr,MOR-DOR ag conf,HTR5A ag ctr2
CCCOc1ccc(CC2CCC(=O)NC2=O)cc1 (configuration not stated),0.5,-8.5,-3.9,3.2,.,.
NC1=C(Br)C(=O)c2ncccc2C1=O,19.6*,-11.4,-100.5,2.9,0.1,-18.7
CN1C(=O)c2cccc3c(S(=O)(=O)Nc4ccc(O)c(C(=O)O)c4)ccc1c23,1.1,-9.2,-9.3,3.1,.,.
COc1ccc(C2/C=C\CN(C(=O)Nc3ccc(C(F)(F)F)cc3)CC(=O)N2Cc2ccc(F)cc2)cc1 (configuration not stated),58.1*,-49.9,-318.1,19.7*,0.3,-2.6
CC(C)c1ccccc1NC(=O)c1cccc(NC(=O)c2ccccc2)c1,48.5*,7.7,-293.5,-0.6,8.2,4.2
O=C1C=C(c2c(O)ccc3ccccc23)c2ccccc2C1=O,54.5*,-39.0,-280.2,10.0,46.6*,13.7
CC(C)C[C@@H](CNCC(=O)[C@H](Cc1ccccc1)NC(=O)c1[nH]cnc1C(=O)N[C@H](CN)CC(C)C)NC(=O)c1nc[nH]c1C(=O)N[C@@H](CC(=O)O)C(=O)O,-1.4,0.9,6.5,-0.2,.,.
O=S(=O)(c1ccccc1Br)N(Cc1ccccc1)CC(O)COCc1ccccc1 (configuration not stated),3.1,-13.4,-15.3,3.6,.,.
CC(OC(=O)CN1C(=O)c2ccccc2C1=O)C(=O)NC1CCCCC1 (configuration not stated),-1.0,3.4,5.8,-1.4,.,.
COc1cc(NC(=O)c2cc(C)on2)cc(OC)c1OC,0.5,12.2,-2.7,-1.1,.,.
O=C(NCC1CCCCC1)c1cccc(S(=O)(=O)N2CCCC2)c1,-2.8,7.8,10.9,-3.1,.,.
CN1CCN(C(=O)c2cc(=O)c3cc(Cl)cc(Cl)c3o2)CC1,-1.8,-11.9,7.9,3.4,.,.
COc1cccc(CN2CCC(n3nccc3NC(=O)CCCc3ccccc3)CC2)c1O,-1.9,17.3,9.6,2.7,.,.
O=C(NCc1ccccc1)C1CCN(S(=O)(=O)c2cc([N+](=O)[O-])ccc2Cl)CC1,10.9,7.9,-74.6,3.6,.,.
C=CCN1C(=O)c2oc3ccccc3c(=O)c2C1c1ccc(O)c(OC)c1 (configuration not stated),-1.6,-6.3,9.1,2.4,.,.
COc1ccc(C(CNC(=O)Cc2ccc3ccccc3c2)N(C)C)cc1 (configuration not stated),36.7*,-20.4,-296.2,6.9,0.4,-1.2
CN(C)c1c([N+](=O)[O-])cc(N2C(=O)C=CC2=O)cc1[N+](=O)[O-],-3.6,11.1,18.8,-3.1,.,.
Cc1ccc(S(=O)(=O)Nc2ccc(Cl)cn2)cc1C,-1.0,-3.0,5.5,5.4,.,.
COCCN(CCOC)C(=O)CSc1ccc(S(=O)(=O)N2CCN(C)CC2)cn1,32.1*,5.0,-137.9,-2.0,0.1,1.7
O=C(Cn1ncc2c([nH]c3ccccc32)c1=O)N1CCc2ccccc2C1,32.4*,-19.2,-175.8,-2.6,25.7*,0.8

# Screening results: PubChem BioAssay, The Scripps Research Institute Molecular Screening Center
